Measurements reported in PubChem BioAssay (NCATS).
Results filed as inconclusive are left out. For some assays here: Entries with a potency or affinity are not part of this list. Activity calls are given as the source filed them. Unless noted, the rule behind the calls is not given here.

Key:
[1] = Ebola virus entry assay, green fluorescence channel
[2] = Ebola virus entry assay, blue channel fluorescence
[3] = Ebola virus entry assay, ratio channel
[4] = Ebola virus entry assay, green channel fluorescence
[5] = Ebola virus entry assay, reporter ratio channel; Channel type: primary
[6] = Ebola virus entry assay, blue channel (ratio component)
[7] = qHTS assay for measurement of the activity of small molecule inhibitors on Zika virus induced Caspase-3 activity in human iPSC derived neural progenitor cells (hNPCs) (AID 1224857; active = well fitted inhibition curve with a large enough effect; note: % of control where 0% means no effect; nearly all actives have a fitted effect of over 65% in size); conditions: hNPCs ZIKV-induced caspase-3/7, Caspase-Glo luminescence, 6 h; series mostly up to 45.7 µM
How it was run: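 Caspase-3/7 induction by a 6-hour ZIKV infection was quantified with a luminescent Caspase-Glo 3/7 reagent incubated 30 minutes at room temperature. Compounds were preincubated with hNPCs for 1 hour; inhibition was calculated against uninfected and infected control wells.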

[8] = qHTS assay for measurement of the activity of small molecule inhibitors on Zika virus induced Caspase-3 activity in human astrocytoma cells (AID 1224859; active = well fitted inhibition curve with a large enough effect;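 note: plate controls were ZIKV-infected untreated cells for no effect and uninfected cells for full effect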); conditions: SNB-19 ZIKV-induced caspase-3/7, luminescence, 6 h; series mostly up to 45.7 µM
How it was run: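 In SNB-19 cells plated at 250 cells/well and grown 16-20 h, compounds were applied 1 h before ZIKV (2 FFU/cell). Six hours later caspase-3/7 luminescence was recorded.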
Throughout, for efficacy: 0% is about no effect.

CC1Sc2c(C(=O)O)c(=O)c3cc(F)c(N4CCNCC4)cc3n21 (stereo unspecified)
inactive: efficacy [1] 10.3% | outcome [2] | outcome [3] | outcome [4] | outcome [5] | outcome [6] | Potency [7] | outcome [8]

CCNc1nc(Cl)nc(NCC)n1
inactive: efficacy [1] 16.6% | outcome [2] | outcome [3] | outcome [4] | outcome [5] | outcome [6] | Potency [7] | outcome [8]

CC(CC(C(N)=O)(c1ccccc1)c1ccccc1)N(C)C (stereo unspecified)
inactive: efficacy [1] 13% | outcome [2] | outcome [3] | outcome [4] | outcome [5] | outcome [6] | Potency [7] | outcome [8]

CC(Cc1ccc2c(c1)OCO2)NO (stereo unspecified)
inactive: efficacy [1] -23.6% | outcome [2] | outcome [3] | outcome [4] | outcome [5] | outcome [6] | Potency [7] | outcome [8]

CCO[C@H]1O[C@@H]2OC3(C)CC[C@H]4[C@H](C)CC[C@@H]([C@H]1C)[C@@]24OO3
inactive: efficacy [1] 19.2% | outcome [2] | outcome [3] | outcome [4] | outcome [5] | outcome [6] | Potency [7] | outcome [8]

CCOC(=O)c1ncn2c1CN(C)C(=O)c1c(I)cccc1-2
inactive: efficacy [1] 19.2% | outcome [2] | outcome [3] | outcome [4] | outcome [5] | outcome [6] | Potency [7] | outcome [8]

COc1ccc(CN2CCNCC2)c(OC)c1OC
inactive: efficacy [1] 47.4% | outcome [2] | outcome [3] | outcome [4] | outcome [5] | outcome [6] | Potency [7] | outcome [8]
